Screens from PubChem BioAssay.
D2 antag – antagonizes the human D2 dopamine receptor; P14416; HEK293 TREx D2 cells, calcium flux, dopamine EC80; inhibition, % at 10 µM; actives 2% (n = 340,000); AID 485344; in the data active means inhibition above about 30%; inactive means below that, where a call was filed; further: 0% is about no effect
Target sequence (P14416 whole entry, looked up): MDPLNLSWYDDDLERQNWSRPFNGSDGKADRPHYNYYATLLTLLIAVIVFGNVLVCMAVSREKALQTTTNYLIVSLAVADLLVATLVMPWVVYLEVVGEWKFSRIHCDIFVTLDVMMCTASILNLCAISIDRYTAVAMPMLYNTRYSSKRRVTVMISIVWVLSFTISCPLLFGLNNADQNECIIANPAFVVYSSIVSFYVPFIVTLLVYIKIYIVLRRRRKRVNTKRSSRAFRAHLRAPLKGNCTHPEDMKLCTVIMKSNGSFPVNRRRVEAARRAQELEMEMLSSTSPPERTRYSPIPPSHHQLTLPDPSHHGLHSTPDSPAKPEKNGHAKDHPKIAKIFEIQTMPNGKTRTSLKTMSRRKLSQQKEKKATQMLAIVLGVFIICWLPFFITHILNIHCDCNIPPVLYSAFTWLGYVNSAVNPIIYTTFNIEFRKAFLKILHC
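In this primary screen, negative modulation is detected by tracking calcium flux after an EC80 dopamine challenge in inducible HEK293 T-REx D2 cells preexposed to test compound for 180 s.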
D2 PAM-1 – D2 dopamine receptor (human) potentiation | HEK293 T-REx D2, calcium flux, EC20 dopamine potentiation | actives 0.34% (n = 340,000) | AID 485347 | potentiation, % at 10 µM | P14416;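 active means potentiation over 3 SD above the plate norm, cut at about 30% in these data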; further: 0% is about no effect
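Tetracycline-induced Hek293 Trex D2 cells, force-coupled to calcium, loaded with no-wash calcium dye. Compound added with 180 s kinetic read for agonism, then EC20 dopamine and a further 180 s read for potentiation.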
D2 ag-1 – human D2 receptor agonism in beta-arrestin assay; DiscoveRx PathHunter D2 beta-arrestin, luminescence, 90 min; 100% = 57 uM dopamine signal; P14416; activation, % (no concentration beside the values); actives 0.084% (n = 360,000); in the data active means activation above about 40%; inconclusive means between about 15% and that limit
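Agonist mode: compounds alone added to overnight-plated D2 PathHunter cells for 90 min at 37 C, with 57 uM final dopamine (EC100) defining full response. Beta-arrestin recruitment detected by chemiluminescent reagent, read after 1 h at ambient temperature.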
D2 ag-2 – activates the human D2 dopamine receptor; activation, % at 2 µM; P14416; HEK293 T-REx D2 cells, calcium flux agonist mode; actives 0.53% (n = 340,000);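 active means activation over 3 SD above normal in the single-dose calcium agonist read, cut at about 30% in these data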; further: 0% is about no effect
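In this primary screen, compounds producing a positive calcium signal within 180 s of addition to tetracycline-induced, force-coupled HEK293 Trex D2 cells are flagged; cells are dye-loaded with a no-wash calcium kit beforehand.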
D2 PAM-2 – potentiates the human D2 dopamine receptor allosterically; DiscoveRx D2 beta-arrestin cells, luminescence, 90 min; 100% = 57 uM dopamine signal; actives 0.23% (n = 360,000); potentiation, % (no concentration beside the values); in the data active means potentiation above about 50%; inconclusive means mostly about 30% to 49%
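PathHunter beta-arrestin assay in DiscoveRx D2 cells. Compounds were added with an EC20 of dopamine (50 nM final) for 90 min at 37 deg C. Luminescence was read 1 h after detection reagent, with 57 uM dopamine as the EC100 control.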
An asterisk follows results filed as active; ? = inconclusive; · = no result shown. Rows were chosen to be rich in hits. Some 2.4% of all compounds tested hit in one or more screens of this group.

SMILES | D2 antag | D2 PAM-1 | D2 ag-1 | D2 ag-2 | D2 PAM-2
CCOc1ccccc1NC(=O)NCc1ccccc1 | 42* | -21 | -2 | -1 | -11
Cc1ccc(-c2cc(C(=O)Nc3cc(C(=O)O)ccc3C)c3ccccc3n2)cc1 | -30 | 32* | -2 | 0 | 5
CC1(C(=O)NS(=O)(=O)c2ccc(Cl)s2)CCN1C(=O)C1(c2ccc(Cl)cc2)CCC1 (stereo not given) | · | · | 4 | · | -5
CCOC(=O)c1cccc(NC(=O)c2ccc3c(c2)C(=O)N(CC2CCCO2)C3=O)c1 (stereo not given) | -25 | 0 | 10 | 1 | -7
CC[C@@H](C(=O)[C@@H](C)[C@@H](O)[C@H](C)[C@@H]1O[C@@H]([C@@H](CC)C(=O)O)CC[C@@H]1C)[C@H]1O[C@]2(C=C[C@@H](O)[C@]3(CC[C@@](C)([C@H]4CC[C@](O)(CC)[C@H](C)O4)O3)O2)[C@H](C)C[C@@H]1C | · | · | 13 | · | 64*
CC(NC(=O)CCCn1c(=O)c2cccn2c2cccnc21)c1ccccc1 (stereo not given) | · | 4 | · | · | ·
Cc1ccc(-c2nn(-c3cccc([N+](=O)[O-])c3)c3c2cnc2ccc(F)cc23)cc1 | · | 3 | · | · | ·
COc1ccc(-c2nc(CN3CCN(c4ccccc4OC)CC3)c(C)o2)cc1 | 99* | -28 | -8 | 0 | -8
CC(C)[C@H](NS(=O)(=O)/C=C/c1ccccc1)C(=O)OCC(=O)NC(N)=O | -19 | -5 | -3 | -2 | -6
Cc1ccc(S(=O)(=O)N2CCCCC2)cc1NC(=O)COC(=O)c1c(F)cccc1F | 6 | 31* | -5 | -1 | 12
COc1cc(NC(=O)COC(=O)Cc2ccsc2)cc(OC)c1 | 31* | -12 | 1 | 1 | 0
NS(=O)(=O)c1ccc(CCNC(=O)COc2ccc3c4c(c(=O)oc3c2)CCC4)cc1 | 5 | 40* | -1 | 0 | -14
CCCCOc1ccc(C(=O)N(C)CC(=O)Nc2ccc(C)cc2)cc1 | 55* | 0 | -2 | -1 | -12
O=C(Cn1c(=O)n2nc(-c3cccc(F)c3)nc2c2ccccc21)N1CCN(c2ccc(F)cc2)CC1 | · | -11 | · | · | ·
COC(=O)c1ccc(CNC(=O)COC(=O)c2cccs2)cc1 | · | · | -3 | · | -9
COc1cc(/C=C2\SC(=S)N(Nc3ncc(C(F)(F)F)cc3Cl)C2=O)ccc1O | -1 | -11 | -14 | 21 | -36
O=c1[nH]c2ccccc2nc1/C=C(\O)c1cccs1 | 2 | -2 | -2 | 65* | -7
Cc1csc2nc(COc3ccc(NC(=O)c4ccccc4F)cc3)cc(=O)n12 | · | 2 | · | 0 | ·
CC1(C)C(c2ccccc2)=[N+]([O-])C2(CCCCC2=O)N1O (stereo not given) | 33* | 4 | 6 | -1 | 21
CCCCCN1CC(O)=C(c2nc3ccccc3[nH]2)C1=N | 39* | -2 | -8 | 2 | -6
CC(C)c1ccc(N=c2c([N+](=O)[O-])nn(-c3ccc4c(c3)OCCO4)n2O)cc1 | -14 | -3 | 6 | 0 | 71*
Cc1ccc2c(c1)NC(=O)C(CC(=O)NCCCN1CCN(c3cc(Cl)ccc3C)CC1)O2 (stereo not given) | 53* | -28 | 1 | 0 | -8
Cc1ccccc1-c1noc(C23CC4CC(CC(C4)C2)C3)n1 | 75* | -26 | -1 | 1 | -9
COc1ccccc1C(C)NC(=O)c1ccc(NC(=O)CC2SC(N3CCCC3)=NC2=O)cc1 (stereo not given) | 1 | -3 | 1 | 1 | 4
O=C1c2cccc3c([N+](=O)[O-])ccc(c23)C(=O)N1O | 27 | -2 | 42* | 0 | 4
SMILES | D2 antag | D2 PAM-1 | D2 ag-1 | D2 ag-2 | D2 PAM-2
COc1cccc(/C=N/NC(=O)c2ccoc2C)c1O | -4 | 7 | -1 | 0 | -6
O=C(NC1CCN(Cc2ccc(Cl)cc2)CC1)c1cn(-c2ccccc2)nc1-c1cccnc1 | 74* | -34 | -2 | -2 | -3
COc1ccc(Cn2c3nc4ccccc4nc3c3c(=O)n(Cc4ccco4)cnc32)cc1 | 40* | 6 | · | 1 | ·
O=C(O)C1C2C=CC(C2)C1C(=O)NCCCc1ccccc1 (stereo not given) | -26 | 1 | 1 | 1 | -9
CC1CC(C(=O)Nc2ccccc2)C(=O)O1 (stereo not given) | · | · | 2 | · | 0
Cn1c(=O)c2[nH]c(-c3ccccc3)c(O)c2n(C)c1=O | 11 | 9 | ? | 5 | 108*
Cc1ccc2nc(NC(=O)CSc3nc4c(c(=O)n3C)SC(C)C4)sc2c1 (stereo not given) | -3 | 32* | 4 | 0 | 17
CCOc1ccc(-c2nnc(SCC(=O)NCCC(C)C)nc2-c2ccc(OCC)c(OC)c2)cc1OC | · | · | · | -1 | ·
COC(=O)c1ccccc1NC(=O)CN1CCc2ccccc2C1 | -2 | 0 | 5 | 1 | -10
Cc1cccc(C(=O)O/N=C(\N)Cc2ccc([N+](=O)[O-])cc2)c1 | 16 | 6 | ? | 0 | 148*
OCc1cnc(SCc2ccccc2)n1Cc1ccccc1 | -2 | 1 | -1 | 0 | -6
O=C(CSCc1cccc(Br)c1)N/N=C/c1ccc2c(c1)OCO2 | 33* | 0 | -4 | 0 | -7
C[C@H]1CCC[C@]2(O[C@@H](CCO)C[C@H](O)[C@H]2O)O1 | 31* | -4 | -4 | 0 | -2
CCn1c(CNC(=O)c2ccc(OC)cc2)nnc1SCC(=O)Nc1ccc(C)cc1 | · | -7 | · | 0 | ·
Cc1ccc(Nc2ccc(N3CCN(C(=O)c4ccc([N+](=O)[O-])cc4)CC3)nn2)cc1 | · | -5 | · | 4 | ·
CC1CC(C)CN(CCCNC(=O)C2CCCN(c3ncnc4c3nc3n4CCCCC3)C2)C1 (stereo not given) | 34* | -15 | 2 | -1 | -18
COc1ccc(/C=C/c2nnc(NC(C)=O)s2)cc1 | 3 | 8 | -3 | 2 | -6
COC(=O)c1ccc(C(=O)OC)c(NC(=O)CSCc2ccccc2Br)c1 | 45* | -1 | -1 | 0 | 0
Cc1oc(-c2ccccc2F)nc1CN1CCC(C(=O)NCCc2ccccc2)CC1 | · | -6 | · | 2 | ·
COc1ccc(OC)c(C2=NOC(C(=O)NCc3cccnc3)C2)c1 (stereo not given) | -17 | 3 | -1 | 0 | -2
Fc1ccccc1NC(=S)N1CCN(c2ccccn2)CC1 | 0 | 7 | -1 | 11 | 5
